# Measurements as given in the supplement of paper PMC11417369.
# The full ranking holds about 25,000 sequences; the median of “ln(normalized median fluorescence intensity)” is about 6.7, and the highest 2% start at about 10. The sample holds the highest values, similar sequences and a random draw of the others, so the mix is not that of the screen.
# Tested on: PfHDP1 homeodomain (GST-tagged)
# Experiment: gcPBM binding intensity (ln(normalized median fluorescence intensity)); higher = stronger DNA binding
# Summary of the method: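 Using an Agilent 4 × 180k array, primer-extended double-stranded 36-bp intergenic genomic probes and negative controls were exposed for 1 h to GST-fused P. falciparum DNA-binding domains expressed in E. coli. Binding was carried out in 1× PBS with 1% milk, 0.2 mg/ml BSA, 0.5% salmon testes DNA and 0.03% Triton X-100, and protein was detected with Alexa488 anti-GST antibody and a 488 nm scan. Binding intensity is the highest Masliner-normalised natural-log median intensity across replicate spots of either probe orientation.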
row,Sequence,gcPBM binding intensity (ln)
1,TTATATATTTATAAATGTACGTATAAGAATTTAATT [XGTACX_site8541],6.68
2,GTTATATGAACTTATATACACACCATTTTTGTAAAT [CACACA_site695],6.69
3,AATATAATATAATGCACACATAAAAAAAAAAAAATC [CACACA_site1303],10.6
4,ATATATCATATTATAGTGCATTTATAATAATATTAT,8.51
5,ATTAAAAATTATATTTTATAAAAATTAAAAGAAATA [CACACA_negctrl_site65],6.47
6,ATATATATATATATTGTGCACAAAAAAAAATAAGCA,10.7
7,ACCCATTTTAATTTAGTGCACATTTTACCTTTATAC,10.1
8,AAAATTAATGTTGGTTGTACAAAAATTAAATATGGT [XGTACX_site66],6.85
9,CATTTGCACCCGCACACACACATAAAAAGAAAAATA [CACACA_site4350],10.7
10,GCCAATAAAGATGTGGTGCATTATATATATATATAT,10.7
11,ATAATATTTTAATGCACACACACAAAAAAAAAAAAA [CACACA_site2891],9.96
12,ACAACAAAAATAAGCACACACAAATATACATACATA [CACACA_site7664],6.55
13,AATAAATTAAAACAGGTGCACTATATTACACACGCT,9.7
14,ATAATATTTAGGTGTGCACACAAACATACATATATA [CACACA_site9120],10.9
15,TATTAACACTTTATAGAAACAAAAAAATAAGCAAAA [XGTACX_negctrl_site295],6.79
16,TAAAATATATAAAACTGTACATTTTAAAGGCACAAC [XGTACX_site8342],7.1
17,TAATAAAAAAAGTGCACACACATAATATTTATATAT [CACACA_site7548],8.75
18,TTTTTTTTTTATGAAAGTACATATGAAAAATACGAA [XGTACX_site3451],6.53
19,CACACGCACGAACACACACACACACGCGCACATATA [CACACA_site6304],8.54
20,TGAATAATATACATACGTACATACATATATATAATA [XGTACX_site1302],6.17
21,TATATTATATGTATTGCACACCTTCAACAACTACTT [CACACA_site8121],10.5
22,TCGTCTCAATAATTATAATAAAAAAATTCCTAAGTC [CACACA_negctrl_site338],6.28
23,ATTATATATAAACACACACACATGCATGCACATATA [CACACA_site4237],10.5
24,TATAAACCCACCTACACACACAACGTAAATGCATTG [CACACA_site2238],6.96
25,AAATAGTTGTTATGGGTGCAAACCACATATATATAA [GTGCAC_site9428],8.79
26,TAATAATTATTGCACGCACACAAAAACCTATAGATT [CACACA_site2931],10.6

row,Sequence,gcPBM binding intensity (ln)
1,TATAAATTAAAATGTGTGCACTAAATTGAAATAGAA,10.6
2,ATATATAATTTTTGTTGTACATTATAAAAATAATTA [XGTACX_site2738],6.3
3,ATGATATGCAATTTAGTGCATAACAAAATTGGTATA,10.5
4,TAAATTTTTAAATACACACATACACCCATACAGACA [CACACA_site548],7.18
5,GACAATTATATGTAGGTGCATATACAAATTTTTTAA,9.14
6,ATATTTTATATAATAGTGCAAATAATATTAAATAAT,9.78
7,TTTTTTTGTTAAAAGGTGCTAATATATATAAGTGCT,6.62
8,AAAATACATAAACACACACACACACCGATATATATA [CACACA_site9186],7.14
9,TATATATTTTTATGCACACACAAAGAAAATTTTCCT [CACACA_site2863],10.8
10,CTTTGTAGTATATTAACACACAACTGTTTATAATAT [CACACA_site6038],6.53
11,ATATTCTAAATAAAGGGTACACAAAAATAATTAAAG [XGTACX_site5529],6.9
12,AAAAAAAAAAAATGCACACATATATTTCCATATACA [CACACA_site1471],9.96
13,TTATATGCACTTTTTGCACACGTATGAATAACAAAA [CACACA_site1811],11.5
14,TTTTTTAATATATTATTATAAATATTTTTTATGTGT [GTGCAC_negctrl_site712],6.46
15,ATATTAAAGCCTTTTTGTACATATAAATAAACATAG [XGTACX_site4667],6.66
16,TTGTATTCATAACAACGTACATATTTTGTAACTAAA [XGTACX_site4029],6.26
17,TATTATAATTTTATATGTACACATATATAAATATAT [XGTACX_site4054],6.29
18,GAATAAATATTAAATGTGCACTTGAATAGATGTAAA,9.88
19,TGTAATATATGTATTGCACACCTATAACCATTATTT [CACACA_site8422],9.86
20,TTCCTTTAACCCTGCACACATACATACATTTATATG [CACACA_site3953],8.51
21,TAGTTGCACATGTATACACACAAAAAATATTTTATG [CACACA_site475],10.4
22,ATTTATTTCTTGTTAGTGCACTTTCTTTGGTAAAAT,10.9
23,TTTTCAATATATATTTGTACTTTATTTTATGATATT [GTGCAC_negctrl_site732],6.71
24,AAGTTTAAAGGAATTACACAAACAAGCAAATATATA [CACACA_negctrl_site857],6.92
25,TAATTATGCAGACACACACACACACCCAACTAAAAA [CACACA_site2569],7
26,ATATAGTTTCACATGTGTACATAAAAATACACTTGT [XGTACX_site3339],6.59

row,Sequence,gcPBM binding intensity (ln)
1,TAATGTATTATATTTTGTTTTCTTCCACCAAAAAAA [XGTACX_negctrl_site64],6.41
2,GAAAAATATATTCTGGTGCATGAATAAAATCATAAA,9.33
3,TTATCACATTATTGCACACACATAAAGAAAAAAATA [CACACA_site2841],9.63
4,AAAAAAAAAAAAAAATGTACATATTAAGTATAATTA [XGTACX_site4616],6.23
5,ATAAAAATATTGTCTAGTACATATTTATAATAAAAA [XGTACX_site7523],6.54
6,TTAATTATTATATAAGTGCAATAATAAAAAGTTGTA [GTGCAC_site9552],9.36
7,ATATATATATATATAGTGCATAAAATAAGTTTCTAA,9.54
8,AAATATTATAATAATTGTACTATATATACAGTTATT [XGTACX_site1963],6.39
9,ATTATGCACCAACACACACACACACTCCTAAAAAAT [CACACA_site8822],11.7
10,TTTTTTTTTTTTTAAACATGCAAAATATATAATTTT [TGCATGCA_site633],6.44
11,TATATATTCATAAAGTGTACATGTTTATATATATAT [XGTACX_site7585],8.53
12,TTAATATATTATCTGGTGCATAAACACGTTATACCT,10.6
13,TTTCTAATTCTTAGTGGTACACAGTTCTGCTGATAT [XGTACX_site2391],6.09
14,TAAATGCACATATACACACACCCAATTTTAAGTTTT [CACACA_site7428],11.1
15,AAAGGTTTGCGTTGTGTGCACAAAATAAATATATAA,10.6
16,TATTATTTAATCAAATGTACATAGAAAATGTATGTA [XGTACX_site4433],6.21
17,ACATGTTTTATGTGCACACAAAGTTGTTATGAGGTT [CACACA_site4031],10.7
18,AAAATTTAATATAATGCACACATAAAAAAAAAATCA [CACACA_site7882],10.7
19,ATAGAAATATTATATTGTACGAACAGTTATTAACAA [XGTACX_site2137],6.56
20,TTCCTTTGTCCTAACTGTACTCAAATTTATTAGTGG [XGTACX_site226],7.04
21,ATATATGCATATTATACACACATATGTATATACATT [CACACA_site965],7.81
22,TTTAATAATTATTAAAGTACAAAATAAATATTGAAT [XGTACX_site7538],6.7
23,TTTCTTCTGCATTATGCACACTATAATTCGTTAAAA [CACACA_site5568],10.5
24,ATTGAATTCCAACTGGTGCACCAGTAAGATTGAAAA [GTGCAC_site9895],10.1
25,ATATATGATGTATTTGTGCACATATATATATTATTA [GTGCAC_site9471],10.7
26,ATAATATCTTTATGTGTGCACATATATATATATATA,10.5

row,Sequence,gcPBM binding intensity (ln)
1,TCAACAAATAAACTTTGTACATATATACAAAATATA [XGTACX_site4447],6.27
2,AATTATAATTAATAGAGTACTGAATATATATATATA [XGTACX_site8683],8.9
3,AAGAGAAATATATATTGTACAATAATTTTATTTGGT [XGTACX_site7642],6.21
4,TGTTTATCATATTTGTGTCCTCATTTTTTAGTATCA [XGTACX_site947],6.62
5,ACTAAACTTTTATGTACACACATATAACATTAATTT [CACACA_site5276],6.98
6,ATTAAATGCACATATACACACACCCAATTTTAAGTT [CACACA_site3049],11.3
7,ATGTATGTGTATATATGTACATAATATATATCTTTT [XGTACX_site8666],6.6
8,GAGATTTATTTATGTGCACACTAGAACAATTGGATC [CACACA_site2090],10.5
9,ATTTTATTTATATACACACACATATATATATTATAT [CACACA_site822],7.09
10,ATATGGATTATACATACATGCATACATACATACATA [TGCATGCA_site475],6.58
11,CCATTAAGACACATTGCACACGTGCACCCATAGAAA [CACACA_site4388],10.2
12,AAAATATTTTAATGTTGTACATTAATATATTATATA [XGTACX_site2513],6.03
13,GATTAATTTAAAAAATGTACATTTTATTGTATAACC [XGTACX_site5539],6.55
14,CAAAAAAACAAACACACACACACACCCATATATATA [CACACA_site3653],6.85
15,ACTAAACTTATATGTACACACATATAACATTAATTT [CACACA_site2258],6.67
16,TCATAAACATTATGCACACAAAAATAAAAAAAAATA [CACACA_site1115],10.2
17,AATATATAGAAACACACACACAAAAAAAAAAAAAAA [CACACA_site1326],6.47
18,TATTTATATGTATATACATGCACATATATATGAAAC [TGCATGCA_site1005],8.8
19,AAAAATATAATATAATGTACACAAAAAAAAAAATTC [XGTACX_site3657],6.63
20,ATATGTAGAAGTAATGCACACATATGTATATATATA [CACACA_site8796],10.3
21,TAGCTTATAAGATATGCACACACAACACTTACAAAA [CACACA_site8174],9.5
22,ATAAAAATATTATAAGCACACATATATATATATATA [CACACA_site8781],9.54
23,GAACACTAATAATGTTGTACACGTAATTATATATTT [XGTACX_site777],6.53
24,TACATATATTATTGCACACATATAAAATACCCCCAA [CACACA_site3895],10.8
25,TATTTTATATGAGGCACACAAATTTTAATTGTTATT [CACACA_site725],5.99
26,TTTGTTTTTTTGAGAGTGCAATATATATAAAAAGGG [GTGCAC_site9691],9.35
